According to PubChem BioAssay (NCATS):
Results filed as inconclusive are left out. Active and inactive are the calls of the source. Unless noted, calls follow the shape of the dose curve; as a rule, active = well fitted curve in the direction sought with a large enough effect; inconclusive = small, poorly fitted or top-dose-only effect, or another doubt; inactive = no such curve, though single readings can be large; an effect the other way counts as inactive or inconclusive.

What was measured:
[1] = qHTS profiling of the MIPE4 collection as inhibitors of Plasmodium falciparum (3D7) proliferation (AID 743344; call rule not given here;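 also: scaled between DMSO vehicle wells and 0.29 µM artemisinin as full inhibition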); details: P. falciparum 3D7 in erythrocytes, SYBR Green DNA fluorescence, 72 h; at 28.5 µM
How it was run: (§1)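 Parasite DNA was quantified by SYBR Green I fluorescence (ex 485, em 535 nm) after overnight lysis in saponin/Triton buffer at room temperature. Cultures at 0.3% parasitemia and 2.5% hematocrit were first exposed to compound for 72 h at 37 C; signals were normalised to artemisinin (0.29 uM) and vehicle wells.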

[2] = qHTS profiling of the MIPE4 collection as inhibitors of Plasmodium falciparum (DD2) proliferation (AID 743345; call rule not given here); details: P. falciparum Dd2 in erythrocytes, SYBR Green DNA, 72 h; at 28.5 µM
How it was run: as §1

[3] = qHTS profiling of the MIPE4 collection as inhibitors of Plasmodium falciparum (DD2) proliferation (Rep 2) (AID 743346; call rule not given here); details: P. falciparum Dd2 in erythrocytes, SYBR Green DNA, 72 h; at 28.5 µM
How it was run: as §1

[4] = qHTS profiling of the MIPE4 collection as inhibitors of Plasmodium falciparum (HB3) proliferation (AID 743347; call rule not given here;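 also: plate controls were DMSO vehicle wells for no effect and artemisinin wells for full effect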); details: P. falciparum HB3 in erythrocytes, SYBR Green DNA, 72 h; at 28.5 µM
How it was run: as §1

[5] = tested on: Zika virus NS2B-NS3 protease (unlinked complex); assay: Confirmatory screen GU AMC qHTS for Zika virus inhibitors (AID 1347153); also: nearly all actives have a fitted effect of over 70% in size;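 as to Potency: enzyme at 25 nM with substrate at 10 µM below its Km of 18.3 µM; potency is read from the fitted curve at half-maximal effect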
How it was run: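 Compounds were preincubated 15 min at room temperature with 25 nM noncovalent NS2B-NS3 protease at pH 8.0; AMC substrate added at 10 microM and 15-min fluorescence gain (340/450 nm) converted to percent inhibition, fitted 4-parameter.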

[6] = Confirmatory screen NINDS Rhodamine qHTS for Zika virus inhibitors (AID 1347161); also: potency is read from the fitted curve at half-maximal effect; nearly all actives have a fitted effect of over 60% in size
How it was run: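 Rhodamine110-peptide cleavage (1.5 µM substrate) by 25 nM linked NS2B-NS3 enzyme at pH 8.0 (Tris, Tween 20), after 15 min RT preincubation with compounds; 15-min fluorescence change normalized to controls and Hill-fitted.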

[7] = tested on: Zika virus NS2B-NS3 protease (linked); assay: 384 well plate NINDS AMC confirmatory qHTS for Zika virus inhibitors (AID 1347163);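 also: fluorescence of AMC released from Ac-VKTGKR-AMC peptide cleaved by the protease; top concentration of the series differs between compounds; 0% = no-inhibitor control and -100% = no-enzyme control; nearly all actives have a fitted effect of over 50% in size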
How it was run: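 Fluorescence at 355/460 nm was read after 25 minutes of cleavage of 30 microM Ac-VKTGKR-AMC at room temperature, in the dark. Before substrate addition, compounds (up to 1 mM final) sat ~15 minutes with 5, 30 or 60 nM linked protease. Signals were normalized to no-enzyme and no-inhibitor wells.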

[8] = tested on: Zika virus NS2B-NS3 protease (linked construct); assay: 384 well plate NINDS Rhodamine confirmatory qHTS for Zika virus inhibitors (AID 1347164); also: potency is read from the fitted curve at half-maximal effect; nearly all actives have a fitted effect of over 65% in size
How it was run: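 Cleavage of Ac-LKRR-Rhodamine 110 (10 microM final) by linked protease (final 5, 30 or 60 nM) was followed as fluorescence at 485/538 nm after 25 min, room temperature, dark. Compounds preincubated ~15 min.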

[9] = Vero cells viability qHTS for Zika virus inhibitors (AID 1347167); also: % is scaled to controls: 0 for no effect and ±100 for the full control effect
How it was run: (§2)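 qHTS titration; 24-48 h compound exposure, 37 degrees C/5% CO2; DMEM, 4% FBS; CellTiter Glo ATP luminescence.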

[10] = HepG2 cells viability qHTS for Zika virus inhibitors (AID 1347168); also: % is scaled to controls: 0 for no effect and ±100 for the full control effect
How it was run: as §2

[11] = Tertiary RLuc qRT-PCR qHTS assay for Zika virus inhibitors (AID 1347169); also: nearly all actives have a fitted effect of over 55% in size; also: potency is read from the fitted curve at half-maximal effect; as to activity change, negative = inhibition: top concentration of the series differs between compounds; % is scaled to controls: 0 for no effect and ±100 for the full control effect
How it was run: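 Inhibition of ZIKV-RLuc replication in Vero cells, read as Renilla luminescence 1-1.5 hrs after live-cell substrate addition, following 48-72 hrs infection at MOI 1-2 in presence of compound.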

[12] = tested on: Zika virus NS2B-NS3 protease; assay: Primary screen GU AMC qHTS for Zika virus inhibitors (AID 1347154);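 also: 0% = no-inhibitor control and -100% = no-enzyme control; nearly all actives have a fitted effect of over 70% in size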
How it was run: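 Unlinked Zika NS2B hydrophilic domain–NS3 protease complex at 25 nM in 10 mM Tris-HCl pH 8.0, 0.01% Tween 20, with an AMC peptide substrate. Fluorescence change (340/450 nm) over 15 min at room temperature, normalized to controls, fitted to 4-parameter Hill.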

[13] = Confirmation and Secondary Assay for Modulators of Hemoglobin Beta Chain Splicing at IVS2 705 locus (AID 930);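 also: HeLa cells stably expressing the EGFP-705 splicing reporter; GFP fluorescence per well restored by corrected splicing of the IVS2-705 intron in EGFP; series mostly up to about 46 µM; % of control where 0% means no effect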
How it was run: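 First, HeLa EGFP-705 cells are seeded at 500/well in Optimem with 2% FCS and left overnight. Next, compound or DMSO is added for 2 days. Finally wells are laser-scanned and total peak GFP intensity scored.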

[14] = qHTS Assay for Lipid Storage Modulators (AID 1519; calls by dose curve; also: potency is read from the fitted curve at half-maximal effect); details: Drosophila S3 cells, BODIPY lipid droplet/cell ratio, laser cytometry, cells loaded with oleic acid
How it was run: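 Cells seeded at 5,000 per well were treated with compounds over a concentration series and loaded with oleic acid (400 uM, as added). Lipid droplet fluorescence (488 nm excitation, 500-530 nm channel) was read by laser-scanning cytometry and normalized to 20 uM Triacsin C.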

[15] = target: Ubiquitin carboxyl-terminal hydrolase 1 (Homo sapiens) (UniProt O94782); assay: Inhibitors of USP1/UAF1: Pilot qHTS (AID 504865); also: potency is read from the fitted curve at half-maximal effect; nearly all actives have a fitted effect of over 35% in size
Chain of Ubiquitin carboxyl-terminal hydrolase 1 (Homo sapiens) (O94782 whole entry, looked up): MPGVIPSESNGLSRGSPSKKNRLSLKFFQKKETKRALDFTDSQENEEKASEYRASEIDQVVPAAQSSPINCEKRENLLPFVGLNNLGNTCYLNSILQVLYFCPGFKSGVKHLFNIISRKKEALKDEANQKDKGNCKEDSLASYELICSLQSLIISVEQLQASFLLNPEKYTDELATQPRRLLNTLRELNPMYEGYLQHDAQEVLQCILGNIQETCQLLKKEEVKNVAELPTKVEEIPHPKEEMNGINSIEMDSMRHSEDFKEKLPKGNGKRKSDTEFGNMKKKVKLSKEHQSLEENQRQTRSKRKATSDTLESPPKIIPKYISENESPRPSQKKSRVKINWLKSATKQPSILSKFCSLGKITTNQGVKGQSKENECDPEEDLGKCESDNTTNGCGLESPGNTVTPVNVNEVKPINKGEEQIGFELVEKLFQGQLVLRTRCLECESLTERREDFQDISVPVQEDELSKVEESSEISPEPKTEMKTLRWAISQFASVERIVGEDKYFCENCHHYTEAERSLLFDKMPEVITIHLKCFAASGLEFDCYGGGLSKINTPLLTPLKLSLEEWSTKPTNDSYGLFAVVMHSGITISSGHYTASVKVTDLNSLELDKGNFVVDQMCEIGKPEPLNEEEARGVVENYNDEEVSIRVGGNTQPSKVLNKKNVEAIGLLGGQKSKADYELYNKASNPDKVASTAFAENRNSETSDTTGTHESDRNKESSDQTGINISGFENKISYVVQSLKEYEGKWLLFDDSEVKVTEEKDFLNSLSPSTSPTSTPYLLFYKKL
How it was run: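 Enzyme-free wells gave the negative control, while test wells held 1nM USP1/UAF1 preincubated with compound for 15 min at room temperature. Ub-Rho at 150nM final started the reaction, and fluorescence at 480/540 nm was recorded kinetically.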

[16] = tested on: Zika virus NS2B-NS3 protease (linked construct); assay: Confirmatory screen NINDS AMC qHTS for Zika virus inhibitors (AID 1347152); also: potency is read from the fitted curve at half-maximal effect; nearly all actives have a fitted effect of over 70% in size
How it was run: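 Concentration-response confirmation used the NINDS linked protease (NS2B hydrophilic domain joined to NS3 protease domain), 1 nM, with a 15-min compound preincubation. Substrate, Nle-KRR-AMC at 10 microM, was read by UV fluorescence before and after 15 min.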

[17] = Primary qHTS for small molecule stabilizers of the endoplasmic reticulum resident proteome: Secreted ER Calcium Modulated Protein (SERCaMP) assay (AID 1508630); also: % is scaled to controls: 0 for no effect and ±100 for the full control effect
How it was run: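 The SH-SY5Y reporter protocol was run at 3 concentrations up to 38.3 uM (primary) or 11 concentrations (follow-up): 16 h compound, 100 nM thapsigargin for 4 h, then extracellular luciferase luminescence.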

[18] = target: Cytochrome P450 2D6 (Homo sapiens) (UniProt P10635); assay: Cytochrome P450 family 2 subfamily D member 6 (CYP2D6) small molecule antagonists: luciferase biochemical (cell-free) qHTS assay (AID 1645840; active = well fitted curve in the direction sought with a large enough effect in the repeat runs; an effect the other way counts as inactive or inconclusive; also: potency is read from the fitted curve at half-maximal effect; nearly all actives have a fitted effect of over 55% in size)
Chain of Cytochrome P450 2D6 (Homo sapiens) (P10635 whole entry, looked up): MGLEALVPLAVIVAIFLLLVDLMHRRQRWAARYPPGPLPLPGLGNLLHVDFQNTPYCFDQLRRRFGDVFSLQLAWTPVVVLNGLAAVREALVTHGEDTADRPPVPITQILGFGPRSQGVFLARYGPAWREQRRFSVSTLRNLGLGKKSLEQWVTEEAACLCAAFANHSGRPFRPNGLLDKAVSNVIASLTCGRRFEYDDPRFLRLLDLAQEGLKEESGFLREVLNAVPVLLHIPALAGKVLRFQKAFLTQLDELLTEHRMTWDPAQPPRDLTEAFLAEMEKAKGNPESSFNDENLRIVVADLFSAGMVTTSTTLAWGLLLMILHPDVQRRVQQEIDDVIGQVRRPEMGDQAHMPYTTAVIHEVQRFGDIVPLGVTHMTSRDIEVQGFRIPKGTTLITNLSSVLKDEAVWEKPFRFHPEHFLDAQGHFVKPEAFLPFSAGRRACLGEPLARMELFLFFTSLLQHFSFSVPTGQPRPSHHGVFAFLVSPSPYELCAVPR
How it was run: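 P450-Glo CYP2D6 system: proluciferin substrate converted by enzyme to luciferin, read by luminescence proportional to activity. Enzyme-substrate mix with compound 10 min at room temperature, then NADPH regeneration 1 h before detection reagent.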

[19] = target: Rap guanine nucleotide exchange factor 3 (Homo sapiens) (UniProt O95398); assay: Confirmatory qHTS for agonist of cAMP-regulated guanine nucleotide exchange factor 3 (EPAC1) (AID 1645881);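 also: EPAC1 catalysed release of BODIPY-GDP from Rap1B seen as fluorescence loss; 100% = effect of cAMP agonist control; nearly all actives have a fitted effect of over 75% in size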
Chain of Rap guanine nucleotide exchange factor 3 (Homo sapiens) (O95398 whole entry, looked up): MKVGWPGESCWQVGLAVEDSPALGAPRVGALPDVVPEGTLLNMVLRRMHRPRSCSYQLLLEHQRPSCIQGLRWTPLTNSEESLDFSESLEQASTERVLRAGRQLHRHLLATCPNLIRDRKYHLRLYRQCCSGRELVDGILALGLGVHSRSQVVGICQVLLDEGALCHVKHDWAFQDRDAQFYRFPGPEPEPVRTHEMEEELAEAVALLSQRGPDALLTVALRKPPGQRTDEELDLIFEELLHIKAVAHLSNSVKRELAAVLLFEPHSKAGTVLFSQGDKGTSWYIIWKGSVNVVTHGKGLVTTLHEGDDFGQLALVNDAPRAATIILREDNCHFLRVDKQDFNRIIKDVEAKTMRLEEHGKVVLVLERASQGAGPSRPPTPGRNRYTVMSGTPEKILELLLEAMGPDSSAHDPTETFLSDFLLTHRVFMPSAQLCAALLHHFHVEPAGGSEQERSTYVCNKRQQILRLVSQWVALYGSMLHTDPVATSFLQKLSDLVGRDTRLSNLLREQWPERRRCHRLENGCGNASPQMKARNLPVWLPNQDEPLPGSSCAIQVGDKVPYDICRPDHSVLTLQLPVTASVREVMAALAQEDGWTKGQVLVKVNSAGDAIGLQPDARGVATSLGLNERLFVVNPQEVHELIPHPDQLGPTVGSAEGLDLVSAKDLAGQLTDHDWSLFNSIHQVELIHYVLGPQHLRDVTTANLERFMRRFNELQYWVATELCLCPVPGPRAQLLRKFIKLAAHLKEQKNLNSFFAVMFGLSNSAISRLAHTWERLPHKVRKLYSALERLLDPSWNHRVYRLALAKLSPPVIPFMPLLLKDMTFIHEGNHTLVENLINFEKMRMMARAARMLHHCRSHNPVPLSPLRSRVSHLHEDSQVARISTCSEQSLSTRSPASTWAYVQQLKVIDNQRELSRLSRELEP

[20] = target: Rap guanine nucleotide exchange factor 4 (Homo sapiens) (UniProt Q8WZA2); assay: Confirmatory qHTS for agonist of cAMP-regulated guanine nucleotide exchange factor 4 (EPAC2) (AID 1645884);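 also: nucleotide exchange releases bodipy-GDP from Rap1 and this lowers its fluorescence; % is scaled to controls: 0 for no effect and ±100 for the full control effect; nearly all actives have a fitted effect of over 65% in size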
Chain of Rap guanine nucleotide exchange factor 4 (Homo sapiens) (Q8WZA2 whole entry, looked up): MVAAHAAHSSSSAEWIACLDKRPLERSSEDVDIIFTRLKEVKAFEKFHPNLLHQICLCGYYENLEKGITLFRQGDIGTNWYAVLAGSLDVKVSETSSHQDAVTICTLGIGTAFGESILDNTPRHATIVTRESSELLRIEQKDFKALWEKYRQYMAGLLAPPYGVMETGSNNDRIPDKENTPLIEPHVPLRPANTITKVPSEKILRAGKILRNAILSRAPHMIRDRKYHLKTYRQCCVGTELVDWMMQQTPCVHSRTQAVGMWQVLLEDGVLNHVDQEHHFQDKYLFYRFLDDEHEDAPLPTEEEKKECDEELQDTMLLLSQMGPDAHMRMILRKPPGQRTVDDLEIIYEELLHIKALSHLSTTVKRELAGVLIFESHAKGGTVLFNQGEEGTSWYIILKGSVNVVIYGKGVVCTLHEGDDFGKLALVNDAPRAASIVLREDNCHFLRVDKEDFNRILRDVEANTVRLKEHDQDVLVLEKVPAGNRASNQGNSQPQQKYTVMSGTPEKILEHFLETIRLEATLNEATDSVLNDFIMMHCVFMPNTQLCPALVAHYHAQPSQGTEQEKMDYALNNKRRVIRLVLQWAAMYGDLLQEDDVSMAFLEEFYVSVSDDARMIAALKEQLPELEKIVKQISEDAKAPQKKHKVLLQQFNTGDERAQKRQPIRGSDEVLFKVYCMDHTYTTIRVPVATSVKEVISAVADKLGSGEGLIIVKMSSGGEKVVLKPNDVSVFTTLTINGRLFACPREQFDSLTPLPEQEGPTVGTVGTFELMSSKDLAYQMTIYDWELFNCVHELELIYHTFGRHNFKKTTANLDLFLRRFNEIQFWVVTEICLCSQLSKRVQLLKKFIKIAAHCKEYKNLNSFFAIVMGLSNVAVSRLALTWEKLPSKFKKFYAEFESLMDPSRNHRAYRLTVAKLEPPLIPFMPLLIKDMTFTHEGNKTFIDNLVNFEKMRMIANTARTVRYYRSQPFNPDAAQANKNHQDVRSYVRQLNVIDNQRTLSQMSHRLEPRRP

[21] = target: Glutathione peroxidase 1 (Homo sapiens) (UniProt P07203); assay: Primary qHTS Assay for Inhibitors of Recombinant Selenoprotein Glutathione Peroxidase 1 (GPX1) (AID 1845191); also: % is scaled to controls: 0 for no effect and ±100 for the full control effect; nearly all actives have a fitted effect of over 65% in size
Chain of Glutathione peroxidase 1 (Homo sapiens) (P07203 whole entry, looked up): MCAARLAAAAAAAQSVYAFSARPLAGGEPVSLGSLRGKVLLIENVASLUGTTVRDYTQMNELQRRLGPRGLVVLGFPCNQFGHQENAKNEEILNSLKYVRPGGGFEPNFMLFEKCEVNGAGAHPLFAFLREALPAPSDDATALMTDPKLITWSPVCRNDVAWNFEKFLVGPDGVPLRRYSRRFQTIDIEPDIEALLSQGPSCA
How it was run: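 GR-coupled readout: NADPH consumption tracked by fluorescence, ex 340/em 450 nm, at t=0 and after 15 min at RT. Final mix 10 nM GPX1, 1 mM GSH, 0.5 mM CHP, 0.5 mM NADPH, 100 nM GR, 0.01% BSA, following 30 min enzyme–compound preincubation.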

[22] = target: Phospholipid hydroperoxide glutathione peroxidase GPX4 (Homo sapiens) (UniProt P36969); assay: Primary qHTS Assay for Inhibitors of Recombinant Selenoprotein Glutathione Peroxidase 4 (GPX4) (AID 1845192); details: outcome: dose series up to 50 µM unless noted; also: potency is read from the fitted curve at half-maximal effect; nearly all actives have a fitted effect of over 65% in size
Chain of Phospholipid hydroperoxide glutathione peroxidase GPX4 (Homo sapiens) (P36969 whole entry, looked up): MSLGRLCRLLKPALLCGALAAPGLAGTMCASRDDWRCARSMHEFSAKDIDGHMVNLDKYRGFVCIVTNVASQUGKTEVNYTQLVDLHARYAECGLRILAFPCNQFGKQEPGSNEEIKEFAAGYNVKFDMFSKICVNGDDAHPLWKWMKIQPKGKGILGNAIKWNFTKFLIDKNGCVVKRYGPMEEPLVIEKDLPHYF
How it was run: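 Steps: GPX4 plus compound, 30 min RT; add GR/GSH/NADPH master mix; start with cumene hydroperoxide; read 340/450 nm fluorescence at 0 and 15 min. Finals were 200 nM GPX4, 1 mM GSH, 0.5 mM CHP, 0.5 mM NADPH, 100 nM GR.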

What does the source list for `O=C(O)c1cc(NCc2cc(O)ccc2O)ccc1O`?
parasite growth, % of DMSO control [1]: 85.7%; parasite growth remaining, % of DMSO control (lower = more inhibition) [2]: 96.7%; parasite growth, % of control (lower = inhibition) [3]: 67.1%; growth, % of control [4]: 68.7%; Potency [5]: inactive; Potency [6]: 12.4 µM (active); Potency [7]: inactive; Potency [8]: 22.4 µM (active); Potency [9]: inactive; Potency [10]: inactive; Potency [11]: inactive

With `COC(=O)CNC(=O)C(=O)OC` as the molecule, how does the activity change, negative = inhibition [12] read?
The activity change, negative = inhibition was 11.4% [at 6.83 µM] (inactive).

Which Potency [12] does the source give for `Nc1cc(N2CCCCC2)nc(N)[n+]1OS(=O)(=O)[O-]` here?
Its Potency is “inactive”.

What does the source list for `CCOc1nc2cccc(C(=O)OC(C)OC(=O)OC3CCCCC3)c2n1Cc1ccc(-c2ccccc2-c2nn[nH]n2)cc1` (configuration not stated)?
outcome [13]: inactive; Potency [14]: 7.94 µM (active); max response ([14]; measured here: cell count channel max response): -28.3%; max response ([14]; measured here: lipid channel max response): -78.8%; Potency [15]: 22.4 µM (active); Potency [16]: 12.1 µM (active); Potency [5]: 17.1 µM (active); Potency [6]: 1.24 µM (active); Potency [8]: 12.6 µM (active); Potency [9]: inactive; Potency [10]: inactive; Potency [11]: 14.7 µM (active); Potency [17]: inactive; Potency [18]: 13.5 µM (active); outcome [19]: inactive; outcome [20]: inactive; Potency [21]: inactive; Potency [22]: 7.94 µM (active)

For `COc1ccccc1N1CCN(CC2CN3C(=O)N(C)c4ccccc4C3=N2)CC1` (configuration not stated), which Potency [12] is on record?
Its Potency is “inactive”.
